Test results from PubChem BioAssay (NCI).
The panel holds about 83,000 compounds, 20% with a hit somewhere; the sample as a whole holds those more often.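 Single-concentration screen, 48 h exposure, 96-well plates. Endpoint: percent growth. Below 10 = active.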 Calls of active or inactive are those of the source.

Assays:
Experiment in all cases: NCI-60 one-dose screen, 48 h (100 = growth as untreated, 0 = no growth, -100 = all killed)
Settings in all cases: 10 µM unless noted
[1] = system: SR leukemia
[2] = system: RPMI-8226 leukemia
[3] = system: OVCAR-8 ovarian
[4] = system: OVCAR-5 ovarian
[5] = system: OVCAR-4 ovarian
[6] = system: SK-OV-3 ovarian
[7] = system: IGROV1 ovarian
[8] = system: OVCAR-3 ovarian
[9] = system: HS 578T breast
[10] = system: NCI/ADR-RES ovarian

Measured: growth

N=C(N)c1ccc(-c2ccc(-c3cc(Cl)cc(Cl)c3)s2)s1
active: [1] -29.4% | [2] -26% | [3] -34.6% | [4] 3.07% | [5] -58% | [7] -26.7% | [8] -76.2% | [10] -21.4%
inactive: [6] 88.7% | [9] 87.6%

C=C1C(=O)O[C@H]2[C@H]1CC/C(COC(=O)/C=C\C(=O)NCc1ccc(Cn3c(=O)sn(CCCCl)c3=O)cc1)=C\CC[C@@]1(C)O[C@@H]21
inactive: [1] 66.5% | [2] 44.9% | [3] 79.9% | [4] 82.2% | [5] 74.9% | [6] 97.4% | [7] 58.6% | [8] 37.4% | [9] 88.8% | [10] 93.7%

CCOC(=O)C/C(=N\Nc1cc(=O)[nH]c2ccc(C)cc12)C(=O)OCC
inactive: [1] 46.4% | [2] 91.3% | [3] 101% | [4] 104% | [5] 106% | [6] 126% | [7] 98% | [8] 101% | [9] 91.8% | [10] 105%

CCOC(=O)c1c(C)nc2c(c1N)C(=O)C(=O)N2Cc1ccc(OC)cc1
inactive: [1] 31% | [2] 20.1% | [3] 61.6% | [4] 97.5% | [5] 46.6% | [6] 108% | [7] 82.5% | [8] 18.2% | [9] 79.2%
active: [10] 8.45%

c1cc(OCCN2CCCC2)ccc1CNc1ccc2nc(CCC3CCCCC3)[nH]c2c1
active: [1] 7.84% | [2] -8.82%
inactive: [3] 43% | [4] 67.5% | [5] 56.7% | [6] 99.3% | [7] 46.3% | [8] 49.6% | [9] 44.1% | [10] 85%

COc1ccc(C(c2cc(OC)c(OC)c(OC)c2)N2CCCCC2)cc1 (stereo not given)
active: [8] 8.29%
inactive: [1] 18.5% | [2] 51.2% | [3] 50.1% | [4] 69.6% | [5] 69.2% | [6] 16.7% | [7] 47.1% | [9] 16.6% | [10] 24%

O=S(=O)(Nc1cc(F)cc(F)c1)c1ccc(-c2cnc(C3CC3)o2)cc1
inactive: [1] 16.2% | [2] 26.5% | [3] 49.6% | [4] 71% | [5] 67.8% | [6] 60.2% | [7] 34.3% | [9] 14.4% | [10] 26.4%
active: [8] 2.74%

Cc1c(C(C)(C)O)cn2ncnc(Oc3ccc(NC(=O)Nc4ccc(Cl)c(C(F)(F)F)c4)c(F)c3)c12
inactive: [2] 49.9% | [3] 70.7% | [4] 134% | [5] 37.5% | [6] 95.6% | [7] 57.3% | [8] 47.6% | [9] 80.9% | [10] 68%
active: [1] 8.9%

C/C(=C(\c1ccc(OCCN2CCCCCC2)cc1)c1ccc(OC(=O)c2ccccc2)cc1)c1ccc(Cl)cc1
inactive: [2] 13.1% | [3] 42.6% | [4] 68.5% | [5] 37.5% | [6] 77.1% | [7] 46.7% | [8] 61.8% | [9] 42% | [10] 59%
active: [1] -16.1%

CCOC(=O)CC1CSC(N/N=C/c2ccc(F)c(Br)c2)=N1 (stereo not given)
inactive: [1] 87.7% | [2] 104% | [3] 114% | [4] 95.1% | [5] 89.1% | [6] 95.3% | [7] 117% | [8] 99.3% | [9] 112% | [10] 103%

Cn1c(=O)c2[nH]c(SC/C(=N/O)c3ccc(Br)cc3)nc2n(C)c1=O
inactive: [1] 60.4% | [2] 59.4% | [3] 26.5% | [4] 54.8% | [7] 20.1% | [8] 11.8% | [9] 31.8% | [10] 37.1%
active: [5] 7.77% | [6] -33.3%

COc1cc2c(c(OC)c1OC)C(=O)CC(c1cccc(C(=O)Nc3ccc(C#N)cc3)c1)O2 (stereo not given)
inactive: [1] 41.2% | [2] 29.7% | [3] 42.9% | [4] 102% | [5] 55.2% | [6] 104% | [7] 88.5% | [8] 74.5% | [9] 92.4% | [10] 52.4%

O=C(NCCCCCCNC(=O)OCc1ccc2c(Cl)cc(Cl)c(O)c2n1)OCc1ccc2c(Cl)cc(Cl)c(O)c2n1
active: [1] 4.84% | [2] -17.4% | [3] -32.6% | [4] -89.6% | [5] -56.9% | [7] -88.3% | [8] -73.6% | [9] -15.1% | [10] -12.5%
inactive: [6] 42.9%

O=C(C1=Cc2cc3ccccc3n2Cc2cnnn21)c1ccc(F)cc1
inactive: [1] 87.6% | [2] 92.4% | [3] 99.4% | [4] 115% | [5] 95% | [6] 94.6% | [7] 90% | [8] 104% | [9] 90.8% | [10] 101%

CN(C)/C(N)=N/N=C(\c1ccccc1)c1ccccn1
inactive: [1] 85.5% | [2] 92.1% | [3] 103% | [4] 102% | [5] 86.6% | [6] 113% | [7] 93.7% | [8] 93.7% | [9] 97.8% | [10] 98.3%

COc1ccc(-c2cc(-c3cn(-c4cccc(Cl)c4)nc3-c3ccc(OC)cc3)on2)cc1
inactive: [1] 68.4% | [2] 88.3% | [3] 93.7% | [4] 111% | [5] 106% | [6] 98% | [7] 97.5% | [8] 103% | [9] 96.3% | [10] 100%

COc1ccc(C/C(C)=C(\c2ccc(Cl)cc2)c2ccc(OCCN3CCCC3)cc2)cc1
inactive: [2] 13.9% | [3] 91.1% | [4] 68.9% | [5] 97.7% | [6] 101% | [7] 69% | [8] 93.1% | [9] 70.4% | [10] 87.8%
active: [1] -14.2%

C=C1C(=O)O[C@@H]2C3C(=C(C)CC[C@@H]12)CC1O[C@]13C (stereo not given in full)
inactive: [1] 38.4% [6.75 µM] | [2] 43.8% [6.75 µM] | [3] 83.5% [6.75 µM] | [4] 108% [6.75 µM] | [5] 93.4% [6.75 µM] | [6] 118% [6.75 µM] | [7] 99.4% [6.75 µM] | [8] 75.8% [6.75 µM] | [9] 90.4% [6.75 µM] | [10] 98.1% [6.75 µM]

O=C(Nc1cc(Cl)ccc1O)c1ccccc1Nc1ccnc(C(F)(F)F)c1
active: [1] -26.3% | [2] -21.5% | [7] 1.77% | [8] -6.87% | [9] -2.86% | [10] -2.27%
inactive: [3] 10.6% | [4] 68.6% | [5] 19.8% | [6] 49.9%

Ic1ccc(Nc2nc3nonc3nc2Nc2ccc(I)cc2)cc1
inactive: [4] 34% | [5] 19.3% | [7] 28.5% | [9] 19.2%
active: [1] -12.6% | [2] -36.6% | [3] 6.55% | [6] -19.9% | [8] 9.01% | [10] 3.09%

Cc1nc2sc(C(=O)Nc3cccc(Cl)c3C)c(N)c2cc1C(=O)/C=C/c1ccccc1
active: [2] -37.2% | [3] -12.5% | [4] 8.98% | [7] -11.8% | [8] -76.6% | [9] 6.35% | [10] -4.7%
inactive: [1] 14.2% | [5] 35.5% | [6] 28.8%

Cc1ccc2c(c1)sc1nc(-c3c[nH]c4ccccc34)c(Nc3ccccc3)n12
active: [6] -4.12%
inactive: [1] 97.2% | [2] 102% | [3] 104% | [4] 105% | [5] 95.8% | [7] 104% | [8] 99.2% | [9] 98.7% | [10] 104%

CCOC(=O)C1=C(CCl)N(C)C(=O)NC1c1ccc2c(c1)OCO2 (stereo not given)
inactive: [1] 19.8% | [2] 12.3% | [3] 44.9% | [4] 76.9% | [5] 55.9% | [6] 93.7% | [7] 74.6% | [8] 25.2% | [9] 50% | [10] 72%

O=C(Nc1ccccc1O)c1ccc(CNc2ccnc(C(F)(F)F)c2)cc1
inactive: [1] 24.3% | [3] 38.8% | [4] 76.6% | [5] 52.5% | [6] 58.6% | [7] 59.9% | [8] 76.2% | [9] 50% | [10] 18.4%
active: [2] 1.91%
